Screening results (PubChem)
TEAD-YAP inh = TEAD-YAP interaction inhibition, primary screen, TEAD-YAP interaction inhibitor project, luminescence, HEK-TIYL cells. TEAD-Gal4/YAP UAS-luciferase luminescence. 1.4% of 640,000 active. AID 1259422, 2018. inhibition, % at 9.12 µM; in the data active = inhibition above about 32%
FBW7 act = FBW7 E3 ligase activators, primary screen, biochemical, AlphaScreen, human | F-box/WD repeat-containing protein 7 (Homo sapiens), Q969H0 | AlphaScreen FBW7–phospho-cyclin E peptide binding, activator screen | normalized activity (activation), % at 26.1 µM | 0.13% of 650,000 active | AID 1259310, 2017; in the data active = normalized activity above about 1.9%;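 note: purified mutant Fbw7 with reduced substrate affinity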
GPR151 activ = activators of human GPR151, primary screen, cell-based, PathHunter beta-arrestin, luminescence | G-protein coupled receptor 151 (Homo sapiens), Q8TDV0 | PathHunter beta-arrestin GPR151 cells | activation, % at 11.2 µM | 1% of 650,000 active; in the data active = activation above about 4.9%
MITF primary = MITF inhibitors, primary screen, biochemical, AlphaScreen, human | AlphaScreen MITF homodimerization, bead proximity signal | inhibition, % at 2.6 µM | AID 1259374, 2018 | 0.91% of 650,000 active | Microphthalmia-associated transcription factor (Homo sapiens), O75030; in the data active = inhibition above about 50%
GPR151 confirm = GPR151 activators, triplicate retest, confirmation, cell-based, PathHunter beta-arrestin, luminescence; activation, % at 11.2 µM; shares compounds with GPR151 activ; 6,700 tested, under 10 active; GPR151 PathHunter beta-arrestin cells, 90 min; % of EA-reagent control over plate median;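 active = mean percent activation across replicates above the confirmation screen cutoff of 4.91%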
GPR119 counter = GPR119 activators in beta-arrestin cells, counter-screen for GPR151 activator project, cell-based, PathHunter beta-arrestin, luminescence, triplicate; shares compounds with GPR151 activ; activation, % at 11.2 µM; 0.3% of 6,700 active; 90 min; 0 = compound-well median, 100 = enzyme-acceptor control;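 active = mean percent activation in the counterscreen above 29.09%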;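 note: counterscreen on off-target GPR119 to flag nonselective hits from the GPR151 activator screen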
Target sequence (Q8TDV5 whole entry, looked up): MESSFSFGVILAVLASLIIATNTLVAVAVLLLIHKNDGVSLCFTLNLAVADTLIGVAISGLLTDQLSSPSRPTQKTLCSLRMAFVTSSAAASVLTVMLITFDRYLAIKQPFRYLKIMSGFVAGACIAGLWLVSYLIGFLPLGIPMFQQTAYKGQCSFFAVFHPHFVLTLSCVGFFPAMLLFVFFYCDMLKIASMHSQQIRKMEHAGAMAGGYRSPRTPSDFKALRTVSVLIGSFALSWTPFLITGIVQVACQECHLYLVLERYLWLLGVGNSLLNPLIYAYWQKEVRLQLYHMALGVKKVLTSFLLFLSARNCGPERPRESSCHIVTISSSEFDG
Large screens that a line does not name were inactive (follow-up assays come after a bar, where shown). This is a sample that favours compounds with a hit; in the whole collection about 3.5% have one here.

CC(C)n1c(Nc2ccc3ncccc3c2)nc2c(NCCN3CCOCC3)ncnc21	GPR151 activ 6.4 | GPR151 confirm inactive | GPR119 counter inactive
CCOC(=O)c1c(C)oc2ccc(OCc3cc(C)ccc3C)cc12	none
CC1C2NC(=S)NC1(C)Oc1ccccc12 (stereo not drawn)	GPR151 activ 7.4 | GPR151 confirm inactive | GPR119 counter inactive
O=C(CSc1cn(Cc2ccc(F)cc2)c2ccccc12)N1CCc2ccccc21	none
Cc1ccc(NC(=O)CSc2nc3ccccc3c(=O)n2CCC(=O)N2CCCCC2)cc1	none
COc1ccc(CCNc2nc(NC3CCN(Cc4ccccc4)CC3)nc3cc(OC)c(OC)cc23)cc1	GPR151 activ 8.0 | GPR151 confirm inactive | GPR119 counter inactive
COc1ccc(-c2cc(=O)c3cc(C)ccc3o2)cc1	none
COc1cccc(CC(=O)NCC2CCC3(CCN(Cc4ccccn4)CC3)O2)c1 (stereo not drawn)	none
CCn1c(=O)cc(SCC(=O)NC(C)C)c2ccccc21	none
COc1ccc(-c2nc(NC3CCN(Cc4ccccc4)CC3)c3ncn(C4CCCCC4)c3n2)cc1	GPR151 activ 5.8 | GPR151 confirm inactive | GPR119 counter inactive
Cc1cc(C)c2c3c(sc2n1)C(=O)N(c1ccc(F)cc1)CC(=O)N3	GPR151 activ 5.6 | GPR151 confirm inactive | GPR119 counter inactive
O=C(N/N=C/c1ccncc1)c1cc2ccccc2cc1O	GPR151 activ 5.0 | GPR151 confirm inactive | GPR119 counter inactive
COC(=O)c1nnn(-c2nonc2N)c1C(=O)OC	GPR151 activ 6.0 | GPR151 confirm inactive | GPR119 counter inactive
O=C(O)CCc1nn2c3ccccc3n(CC(=O)O)c2nc1=O	GPR151 activ 21.3 | GPR151 confirm inactive | GPR119 counter inactive
CC(Sc1nnc(NC(=O)c2ccccc2)s1)c1nc2ccccc2c(=O)[nH]1 (stereo not drawn)	GPR151 activ 5.7 | GPR151 confirm inactive | GPR119 counter inactive
CCOC(=O)c1cc2c(c(CSc3nc4sc(C(=O)OCC)c(C)c4c(=O)n3Cc3ccco3)c1)OCOC2	none
O=C(N/N=C/c1ccccc1[N+](=O)[O-])c1cccc2ccccc12	GPR151 activ 7.4 | GPR151 confirm inactive | GPR119 counter inactive
O=C(CN1CC(=O)N2CCCC2C1=O)NCc1cccc(Cl)c1 (stereo not drawn)	GPR151 activ 10.4 | GPR151 confirm inactive | GPR119 counter inactive
Cc1noc(CNC(=O)c2ccc3ccccc3n2)n1	GPR151 activ 5.4 | GPR151 confirm inactive | GPR119 counter inactive
c1cnc2ccc(Nc3nc(NC4CC4)c4ncn(-c5ccsc5)c4n3)cc2c1	none
CCOC(=O)N1CCN(c2cc(N3CCN(C)CC3)c(F)cc2[N+](=O)[O-])CC1	GPR151 activ 8.3 | GPR151 confirm inactive | GPR119 counter inactive
COc1ccc(OC)c(S(=O)(=O)Nc2cc3c(C(C)=O)c(C)oc3c3ccccc23)c1	GPR151 activ 5.7 | GPR151 confirm inactive | GPR119 counter inactive
c1csc(-c2ccc3c(-c4ccc(N5CCNCC5)cc4)[nH]nc3n2)c1	none
CCc1cccc(CC)c1NC(=O)C(F)(F)F	none
Cc1ccc(C(=O)NN=C2CCC(C)CC2)cc1 (stereo not drawn)	GPR151 activ 8.1 | GPR151 confirm inactive | GPR119 counter inactive
O=C(N/N=C/c1ccccc1O)c1ccccc1[N+](=O)[O-]	none
COc1ccc(NS(=O)(=O)c2ccc(OC)c(Cl)c2Cl)cc1OC	GPR151 activ 11 | GPR151 confirm inactive | GPR119 counter inactive
CC(=O)C1C(=O)c2cc([N+](=O)[O-])ccc2C1=Nc1cccc(Cl)c1 (stereo not drawn)	none
COc1cccc(C2=NNc3nc4c(c(=O)n(C)c(=O)n4C)n3C2)c1	none
CCOC(=O)c1sc(-c2ccccc2)cc1NC(=S)NC(=O)CN1C(=O)CCC1=O	GPR151 activ 7.7 | GPR151 confirm inactive | GPR119 counter inactive
CC1CCCC(NS(=O)(=O)c2ccc3c(c2)CC(C)N3C(=O)C2CC2)C1C (stereo not drawn)	none
CS(=O)(=O)c1cccc(S(=O)(=O)N2CCN(Cc3ccccc3)CC2)c1	none
COc1ccccc1NC(=O)COc1ccc(C(=O)O)cc1	GPR151 activ 7.9 | GPR151 confirm inactive | GPR119 counter inactive
O=C(c1cc2cccnc2n(Cc2ccc(F)cc2)c1=O)N1CCN(c2ccccc2F)CC1	none
N#Cc1c(N)nc(SCc2ccc(Cl)c(Cl)c2)c(C#N)c1-c1ccccc1	none
CCOc1cc(C(=O)N2CCCCC2)ccc1OC	none
CC(C)c1ccc(-c2c(C#N)c(N)nc3sc(C(=O)Nc4ccc(Cl)cc4)c(N)c23)cc1	none
Nc1ncc(Br)cc1S(=O)(=O)NC1CCN(Cc2ccccc2)CC1	none
CC(=O)Nc1ccc2nc(SCC(=O)N3CCN(c4ccccc4)CC3)sc2c1	none
Cc1ccc(-c2nnc(SCC(=O)Nc3ccccc3N3CCOCC3)o2)cc1	GPR151 activ 5.1 | GPR151 confirm inactive | GPR119 counter inactive
COc1cc2c(cc1/C=C1/NC(=O)N(c3cccc(Cl)c3)C1=O)OCO2	GPR151 activ 8.5 | GPR151 confirm inactive | GPR119 counter inactive
COC(=O)C1=C(C)N=c2s/c(=C\c3c(F)cccc3Cl)c(=O)n2C1c1ccccc1 (stereo not drawn)	GPR151 activ 5.3 | GPR151 confirm inactive | GPR119 counter inactive
CCOC(=O)c1cnc2ccccc2c1Nc1ccc(O)cc1	none
CSc1nc2ccccc2c(=O)n1C1CCCCC1	GPR151 activ 5.3 | GPR151 confirm inactive | GPR119 counter inactive
NC(=O)N/N=C/c1cccc(C(=O)O)c1O	none
COc1ccc(NC(=S)N2CCC(N(C)C(C)C)CC2)cc1	GPR151 activ 5.9 | GPR151 confirm inactive | GPR119 counter inactive
NC(=O)CSc1nnc(Cc2ccccc2)n1-c1ccc(F)cc1	GPR151 activ 6.0 | GPR151 confirm inactive | GPR119 counter inactive
CN(C)CC(O)COC(c1ccccc1)c1ccccc1 (stereo not drawn)	GPR151 activ 7.7 | GPR151 confirm inactive | GPR119 counter inactive
CCCOc1ccc(N2C(=O)CC(NCC34CC5CC(CC(C5)C3)C4)C2=O)cc1 (stereo not drawn)	GPR151 activ 5.2 | GPR151 confirm inactive | GPR119 counter inactive
Cc1ccc(-n2cnnn2)c(S(=O)(=O)N2CCOCC2)c1	GPR151 activ 5.4 | GPR151 confirm inactive | GPR119 counter inactive
CCCSc1ncccc1C(=O)Nc1c(C)noc1C	GPR151 activ 7.4 | GPR151 confirm inactive | GPR119 counter inactive
COc1ccccc1N1CCN(C(=O)CSc2nc(N)cc(=O)[nH]2)CC1	none
